These results are taken from PubChem BioAssay AID372 (MTDP, 2006).

Several values for one entry are separate records, joined by “and”; a condition that tells them apart may be missing. Identical values can stand only once. The whole screen tested about 100,000 compounds, of which about 770 (0.77%) were called active. No stated cut-off is given here; in the data, active means inhibition above about 50%; inactive means the rest. What follows is part of a selection rich in actives, with near analogues and random picks from the rest.

For this assay, the target named is Gag-Pol polyprotein (Human immunodeficiency virus type 1 group M subtype B (isolate HXB2)) (UniProt P04585). The experiment in a line: RNase H inhibition, HIV 1 Gag Pol polyprotein, FRET biochemical assay, screening (AID 372). To be noted: HIV-1 RT RNase H, FRET RNA/DNA substrate fluorescence; at 10 µM; active compounds read high.
The term inhibition denotes the percentage by which the read-out fell short of the control. Consider `CC(C)=NNC(=O)C(=O)Nc1cccc(Cl)c1`, for which the inhibition was 10% (inactive).

`Cc1ccc2nc(-c3ccc(NC(=S)NC(=O)c4ccc(F)cc4)cc3)oc2c1`: the inhibition was 45% (inactive).

Regarding `CCOC(=O)c1ccc(NC(=S)NCCO)cc1`, the inhibition was 0% (inactive).

For the compound `CCOC(=O)C1=C(O)/C(=C/c2cc(OC)c(O)c(OC)c2)SC1=Nc1ccccc1`, the inhibition is 13% (inactive).

For `O=S(=O)(c1cc(Cl)ccc1Cl)n1ccnc1`, the inhibition is 0% (inactive).

As for `CCN(CC)CCCCCCOc1ccccc1OC`, the inhibition was 8% (inactive).

Regarding `O=C(Nc1ccc(-c2nc3ccc(NC(=O)c4ccccc4)cc3[nH]2)cc1)c1ccccc1`, the inhibition is 4% (inactive).

For `O=C(Nc1ccc2oc(-c3ccc(Br)cc3)nc2c1)c1ccc(Cl)c([N+](=O)[O-])c1`, the inhibition is 58% (active).

Consider `CCOc1ccc(N(CC(=O)Nc2ccc(C)c(Cl)c2)S(C)(=O)=O)cc1`, for which the inhibition is 56% (active).

As for `Cc1c(/C=C2/C(=O)NC(=O)N(Cc3ccco3)C2=O)c2ccccc2n1CC(N)=O`, the inhibition was 27% (inactive).

For the compound `O=C(Nc1cccc(O)c1)c1cc2nc(-c3ccc(Cl)cc3)cc(C(F)(F)F)n2n1`, the inhibition was 11% (inactive).

Turning to `Cc1ccc2nc(-c3ccc(NC(=O)/C=C/c4ccc(Cl)cc4)cc3)oc2c1`, the inhibition is 48% (inactive).

`CCN1C(=O)c2cccc3c(NC(=O)c4cc([N+](=O)[O-])ccc4Cl)ccc1c23`: the inhibition was 5% (inactive).

On to `Cc1cc(C)c(N/C=C(\C#N)c2nc(-c3ccc(Cl)cc3Cl)cs2)c(C)c1`, for which the inhibition was 27% (inactive).

For the compound `CCOc1ccc(CN2CCN(C(=O)c3cccs3)CC2)cc1`, the inhibition was 5% (inactive).

For the compound `NC1=NC(=O)/C(=C/c2cccc(OS(=O)(=O)c3ccc4ccccc4c3)c2)S1`, the inhibition is 50% (active).

As for `O=C(c1nn2c(c1Br)NC(c1cccs1)CC2C(F)(F)F)N1CCOCC1` (stereo unspecified), the inhibition is 0% (inactive).

In the case of `COc1ccc(OCC(=O)N/N=C/c2ccc(OC)c(Br)c2)cc1`, the inhibition is 2% (inactive).

`COc1ccc(OC)c(CNCc2ccc3c(c2)OCO3)c1`: the inhibition is 6% (inactive).

With `O=C(Cn1cc(/C=C2/C(=O)NC(=O)N(c3ccc(Cl)cc3)C2=O)c2ccccc21)Nc1ccccc1`, the inhibition was 11% (inactive).

For the compound `COc1ccc2ccccc2c1/C=N/NC(=O)c1ccccc1C`, the inhibition is 13% (inactive).

As to `COc1ccc(/C=C2\SC(=O)N(Cc3ccccc3)C2=O)cc1OC`, the inhibition is 44% (inactive).

Consider `COc1cccc(N2C(=O)/C(=C/c3ccc(O)c(O)c3)SC2=S)c1`, for which the inhibition is 75% (active).

`Cc1ccc(OCCOc2ccc(Br)cc2/C=C2\SC(=S)NC2=O)c(C)c1`: the inhibition is 46% (inactive).

On to `CSc1nc(-c2ccccc2)c(C#N)c(=O)n1C`, for which the inhibition was 15% (inactive).

Take `Clc1ccc(C2C=C(c3cccs3)Nc3nnnn32)cc1` (stereo unspecified): the inhibition was 3% (inactive).

With `Cc1ccc(N2C(=O)CC(Sc3ccccc3C(=O)O)C2=O)c([N+](=O)[O-])c1` (stereo unspecified), the inhibition is 0% (inactive).

In the case of `Clc1ccc(CN2CCN(/N=C/c3ccc(-c4ccccc4)cc3)CC2)cc1`, the inhibition is 8% (inactive).

On to `O=C1c2cccc3c([N+](=O)[O-])ccc(c23)C(=O)N1c1ccc(O)cc1`, for which the inhibition is 13% (inactive).

For `COc1cc(C=Nc2cccc(Cl)c2C)ccc1OC(C)=O`, the inhibition is 11% (inactive).

For the compound `COc1ccccc1NC(=O)C(=O)NCc1ccccc1`, the inhibition is 27% (inactive).

On to `O=C1NC(=S)N(c2ccccc2F)C(=O)/C1=C/c1ccc(-c2ccc(Cl)cc2)o1`, for which the inhibition was 14% (inactive).

`CCn1c(NC(=O)c2ccc(Cl)cc2)nc2ccccc21`: the inhibition is 4% (inactive).

Take `O=C1N=c2ccccc2=C1c1sc(=S)n(-c2ccc(Cl)cc2)c1O`: the inhibition was 0% (inactive).

For `O=C(c1ccccc1)c1ccc2[nH]c(=O)[nH]c2c1`, the inhibition is 0% (inactive).

Consider `Cc1cccc(C)c1NC(=O)c1ccc(N(Cc2ccc(Cl)cc2)S(C)(=O)=O)cc1`, for which the inhibition was 15% (inactive).

In the case of `CC(=O)C1=C(C)NC(SCC(=O)c2ccc(C)cc2)=C(C#N)C1c1ccc(Br)cc1` (stereo unspecified), the inhibition was 18% (inactive).

For the compound `COc1cc(C2NC(=O)NC(C)=C2C(=O)OCc2ccc3c(c2)OCO3)cc(OC)c1OC` (stereo unspecified), the inhibition was 9% (inactive).

With `COc1ccc(C(=O)NC(=S)Nc2ccc3oc(-c4cccc(F)c4)nc3c2)cc1Br`, the inhibition is 56% (active).

On to `Cc1c(NC(=O)COc2ccc(Cl)cc2Cl)cccc1[N+](=O)[O-]`, for which the inhibition was 15% (inactive).

As for `COC(=O)C1=C(C(=O)OC)SC(=C2C(=S)C(C)(C)N(C(=O)/C=C/c3ccc(OC)cc3)c3ccc(C)cc32)S1`, the inhibition is 22% (inactive).

Turning to `O=C(/C=C/c1ccc(-c2ccccc2[N+](=O)[O-])o1)Nc1ccc(-c2nc3cc(Cl)ccc3o2)cc1`, the inhibition was 53% (active).

Turning to `COC(=O)c1c(NC(=O)c2cc(-c3ccc(Cl)s3)nc3ccccc23)sc2c1CCC(C(C)(C)C)C2` (stereo unspecified), the inhibition is 1% (inactive).

Turning to `COc1ccccc1/C=N\N(C)c1nc(-c2ccccc2)cc(-c2ccccc2)n1`, the inhibition is 17% (inactive).

For the compound `O=C(Nc1cccc(-c2nc3cc(Cl)ccc3o2)c1)c1cccc(F)c1`, the inhibition is 21% (inactive).

Turning to `CCN(CC)c1ccc(C=Nc2ccccc2C(=O)Nc2ccccc2)c(O)c1`, the inhibition was 5% (inactive).

For `Cc1ccccc1OCC(=O)Nc1cccc(-c2nc3cc(Cl)ccc3o2)c1C`, the inhibition was 15% (inactive).

For the compound `CC1CCN(C(=O)CCCN2C(=O)c3cccc4cccc(c34)C2=O)CC1`, the inhibition is 56% (active).

`COc1ccc(C2CC(=O)C3=C(C2)NC(C)=C(C(=O)OCC(C)C)C3c2ccc(OC)c(OC)c2)cc1` (stereo unspecified): the inhibition was 8% (inactive).

On to `Cc1ccc2nc(-c3ccc(Cl)cc3)cn2c1`, for which the inhibition is 5% (inactive).

With `O=c1nc(/C=C/c2ccc(-c3ccc([N+](=O)[O-])cc3Cl)o2)cc(C(F)(F)F)[nH]1`, the inhibition was 20% (inactive).

As for `S=C(NCc1ccccc1)N/N=C/c1cccc(OCc2ccccc2)c1`, the inhibition is 12% (inactive).

For the compound `COc1ccc(C(=O)NC(=S)Nc2ccc3oc(-c4ccccc4C)nc3c2)cc1Cl`, the inhibition is 25% (inactive).

As to `COc1ccc(N2C(=O)/C(=C/c3ccc(-c4ccccc4[N+](=O)[O-])o3)SC2=S)cc1`, the inhibition was 26% (inactive).

Regarding `COc1cc(C=C2C(=O)NC(=O)NC2=O)ccc1OCc1c(C)ccc2ccccc12`, the inhibition is 31% (inactive).

As to `COc1ccc(Cl)cc1NC(=O)c1cc(-c2ccccc2)nc2ccccc12`, the inhibition is 0% (inactive).

For the compound `COc1cccc(Nc2nnc(-c3cc4cc(OC)ccc4oc3=O)s2)c1`, the inhibition is 43% (inactive).

Take `CCc1ccc(C=Nn2c(-c3ccc(Cl)cc3)n[nH]c2=S)cc1`: the inhibition is 3% (inactive).

For `O=C(O)C1Nc2ccc(F)cc2C2C=CCC12` (stereo unspecified), the inhibition was 12% (inactive).

As for `Cc1ccc(C)n1-c1ccc(Cl)c(O)c1`, the inhibition was 41% (inactive).

As for `COc1ccc(-n2nc3cc(C)c(NC(=O)c4ccc(-c5cccc([N+](=O)[O-])c5)o4)cc3n2)cc1`, the inhibition was 42% (inactive).

As to `Cc1cc(C)c(NC(=O)C(C)Sc2nnc(-c3cccc(F)c3)n2-c2ccccc2)c(C)c1` (stereo unspecified), the inhibition is 54% (active).

On to `COc1cccc2cc(C(C)=O)c(=O)oc12`, for which the inhibition was 3% (inactive).

`Cc1ccc(-c2csc(/C(C#N)=C/Nc3cccc(F)c3)n2)cc1`: the inhibition was 4% (inactive).

For `COc1cc(/C=C2\SC(=Nc3ccc(C)c(Cl)c3)NC2=O)ccc1O`, the inhibition is 47% (inactive).

`COc1cc2ccccc2cc1C(=O)Nc1ccc(C)c(NC(=O)c2cc3ccccc3cc2OC)c1`: the inhibition was 28% (inactive).

As to `CCc1ccc(C(=O)CSC2=C(C#N)C(c3ccc(Br)cc3)C(C(C)=O)=C(C)N2)cc1` (stereo unspecified), the inhibition is 26% (inactive).

For `COc1cc(OC)cc(C(=O)N2CCN(Cc3ccccc3[N+](=O)[O-])CC2)c1`, the inhibition is 6% (inactive).

Consider `O=[N+]([O-])c1ccc(C=Nc2ccc(F)cc2)s1`, for which the inhibition is 21% (inactive).

As for `CCOC(=O)CNC(=O)c1ccc([N+](=O)[O-])cc1`, the inhibition is 4% (inactive).

Turning to `O=C(N/N=C/c1ccc([N+](=O)[O-])cc1)c1ccccn1`, the inhibition is 7% (inactive).

In the case of `COc1ccc(-n2nc3cc(C)c(NC(=O)c4cc(Cl)ccc4Cl)cc3n2)cc1`, the inhibition is 35% (inactive).

As to `O=C(c1c(Cl)cccc1Cl)N1CCN(c2ccccc2)CC1`, the inhibition was 6% (inactive).

`CCOc1ccccc1C=Nn1c(-c2ccc(Cl)cc2Cl)n[nH]c1=S`: the inhibition is 15% (inactive).

On to `CC(C)C(=O)NS(=O)(=O)c1ccc(N)cc1`, for which the inhibition was 5% (inactive).

On to `COC(=O)c1cccc(NC(=O)CC(=O)c2ccccc2)c1`, for which the inhibition is 0% (inactive).

In the case of `Oc1ccc(C=Nc2ccc(O)cc2)cc1`, the inhibition was 4% (inactive).

Consider `Cc1ccc2[nH]c(=O)c(C(=O)/C=C/c3ccccc3Cl)c(-c3ccccc3)c2c1`, for which the inhibition is 55% (active).

On to `Cc1ccc2cccc(OS(=O)(=O)c3ccc(Cl)c(C)c3Cl)c2n1`, for which the inhibition was 52% (active).

As to `C=CCOC(=O)C1=C(C)NC2=C(C(=O)CCC2)C1c1ccc(OCc2ccccc2)c(OC)c1` (stereo unspecified), the inhibition was 15% (inactive).

For `COc1cccc(C(=O)NC(=S)Nc2ccc3oc(-c4ccccc4Cl)nc3c2)c1`, the inhibition is 12% (inactive).

Consider `CN1C(=O)C(=Cc2ccco2)C(=O)N(C)C1=S`, for which the inhibition was 61% (active).

On to `N#C/C(=C\c1ccc(OC(=O)c2ccco2)cc1)C(=O)Nc1ccccc1Br`, for which the inhibition is 50% (active).

Regarding `COc1cc([N+](=O)[O-])ccc1NC(=O)c1cccc2ccccc12`, the inhibition is 26% (inactive).

Take `O=C(CN1C(=O)C2C3CCC(C3)C2C1=O)Nc1ccccc1` (stereo unspecified): the inhibition is 14% (inactive).

In the case of `Cc1ccc(S(=O)(=O)/N=C2/C=C(Br)C(=O)c3ccccc32)cc1`, the inhibition is 32% (inactive).

Take `Cc1cccc(C(=O)NC(=S)Nc2ccc(-c3nc4ccccc4s3)cc2)c1`: the inhibition was 35% (inactive).

With `O=C1NC(=S)S/C1=C\c1cccc(OS(=O)(=O)c2ccc([N+](=O)[O-])cc2)c1`, the inhibition is 57% (active).

Take `CC(C)C1=CC(=NS(=O)(=O)c2ccc(Cl)cc2)C=C(C(C)C)C1=O`: the inhibition was 5% (inactive).

In the case of `COc1ccc(OC)c(NC(=O)CN(c2ccc(C(C)C)cc2)S(=O)(=O)c2ccccc2)c1`, the inhibition was 8% (inactive).

As to `CCOCCOC(=O)C1=C(C)NC2=C(C(=O)CC(c3ccc(OC)cc3)C2)C1c1cccc(OC)c1OC` (stereo unspecified), the inhibition is 5% (inactive).

Turning to `Cc1ccccc1N1C(=O)/C(=C/c2ccc(I)o2)C(=O)NC1=S`, the inhibition was 18% (inactive).

For `COC(=O)c1c(N)sc(C(=O)Nc2ccc(C)cc2)c1C`, the inhibition was 0% (inactive).

On to `CCOC(=O)C1=C(C)NC2=C(C(=O)CC(c3ccc(OC)cc3)C2)C1c1ccc(OC)c(OC)c1` (stereo unspecified), for which the inhibition was 11% (inactive).

Consider `Nc1cccc(C2=Nc3cccc4cccc(c34)N2)c1`, for which the inhibition was 56% (active).

As for `O=C(CSc1nc2ccccc2s1)NNC(=S)NC1CCCCC1`, the inhibition is 56% (active).

As for `COc1ccc(/C=C/C(=O)NC(=S)Nc2ccc(S(=O)(=O)N=C(N)N)cc2)cc1`, the inhibition was 57% (active).

Turning to `O=C(Nc1ccccc1)c1ccccc1C(=O)OCCCCCc1cccs1`, the inhibition is 1% (inactive).

Take `COC(=O)c1c(NC(=S)Nc2ccccc2)sc2c1CCCC2`: the inhibition was 59% (active).

As for `CCOC(=O)C1=C(C)N=c2s/c(=C\c3ccccc3O)c(=O)n2C1c1ccc(Cl)cc1` (stereo unspecified), the inhibition was 21% (inactive).

Take `S=C(NCc1ccco1)NC1CCCC1`: the inhibition is 6% (inactive).

Consider `CCN1CCn2c3c(c4cc(Br)ccc42)CCCC31` (stereo unspecified), for which the inhibition is 7% (inactive) and 3% (inactive).

For the compound `c1ccc(Nc2nc(-c3ccccc3)[n+](-c3ccccc3)s2)cc1`, the inhibition is 30% (inactive).

In the case of `C=CCNC(=O)Nc1ccc2nc(-c3ccccc3)c(-c3ccccc3)nc2c1`, the inhibition was 15% (inactive).

Regarding `O=C(O)c1ccc(N2C(=O)CC(N3CCN(Cc4ccc5c(c4)OCO5)CC3)C2=O)cc1` (stereo unspecified), the inhibition is 12% (inactive).

On to `Cc1cc(-c2ccc(/C=C3/C(=O)NN(c4ccc(F)cc4)C3=O)o2)c([N+](=O)[O-])cc1C`, for which the inhibition was 5% (inactive).
